# Results: PubChem BioAssay
# Calls of active or inactive are those of the source.
# Legend:
# [1] = E. coli DRC41 culture turbidity changes, primary screen, E. coli filamentation inducer project, strain DRC41, OD650, 48 h (AID 1152);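 further: E. coli MC1000 strain DRC41 lacking acrAB efflux pump and sulA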; settings: E. coli DRC41 (acrAB sulA), higher = more signal, called active from +8 up or from −8 down
# [2] = small-molecule binders of probe aLefty1, primary screen, biochemical, small-molecule microarray, 635/667 nm fluorescence (AID 1153); settings: higher = more signal;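 further: score merges spot fluorescence with signal-to-noise ratio from the scanned slide images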
# [3] = PSAC antagonists in infected red cells, primary screen, cell-based, P. falciparum Indochina, OD700, 1 h (AID 1154); settings: P. falciparum Indochina infected RBC osmotic lysis, higher = more signal, called active from +8 up or from −8 down
# [4] = PSAC antagonists in infected red cells, primary screen, cell-based, P. falciparum Indochina, OD700, 2 h (AID 1155);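 further: lysis reports solute entry through the parasite surface anion channel PSAC; channel blockers reduce lysis of infected cells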; settings: P. falciparum Indochina infected erythrocytes, osmotic lysis OD700; higher = more signal, called active from +8 up or from −8 down
# [5] = osmotic lysis modulators in infected erythrocytes, primary screen, PSAC antagonist project, cell-based, P. falciparum Indochina, OD700, 3 h (AID 1156); settings: higher = more signal, called active from +8 up or from −8 down
# [6] = PSAC antagonists in infected red cells, primary screen, cell-based, P. falciparum Indochina, OD700, 18 h (AID 1157); settings: P. falciparum Indochina infected erythrocytes, osmotic lysis OD700, 18 h; higher = more signal, called active from +8 up or from −8 down
# [7] = modulators of S6 phosphorylation in cells, primary screen, cell-based, A549, cytoblot, luminescence, serum-stimulated (AID 1158); settings: A549 phospho-S6 cytoblot, 5 h, higher = more signal;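 further: serum-stimulated A549 lung adenocarcinoma cells; signal is phosphorylated S6 detected by cytoblot immunostaining with HRP secondary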
# [8] = target: NADPH oxidase 2 (Homo sapiens) (UniProt P04839); assay: NOX2-dependent H2O2 signal modulators, primary screen, NOX inhibitor project, cell-based, HEK293-NOX2, PMA-stimulated, Amplex Red fluorescence (AID 1159); settings: 45 min, higher = more signal, called active from +8 up or from −8 down; further: test concentration not given here
# Chain of NADPH oxidase 2 (Homo sapiens) (P04839 whole entry, looked up): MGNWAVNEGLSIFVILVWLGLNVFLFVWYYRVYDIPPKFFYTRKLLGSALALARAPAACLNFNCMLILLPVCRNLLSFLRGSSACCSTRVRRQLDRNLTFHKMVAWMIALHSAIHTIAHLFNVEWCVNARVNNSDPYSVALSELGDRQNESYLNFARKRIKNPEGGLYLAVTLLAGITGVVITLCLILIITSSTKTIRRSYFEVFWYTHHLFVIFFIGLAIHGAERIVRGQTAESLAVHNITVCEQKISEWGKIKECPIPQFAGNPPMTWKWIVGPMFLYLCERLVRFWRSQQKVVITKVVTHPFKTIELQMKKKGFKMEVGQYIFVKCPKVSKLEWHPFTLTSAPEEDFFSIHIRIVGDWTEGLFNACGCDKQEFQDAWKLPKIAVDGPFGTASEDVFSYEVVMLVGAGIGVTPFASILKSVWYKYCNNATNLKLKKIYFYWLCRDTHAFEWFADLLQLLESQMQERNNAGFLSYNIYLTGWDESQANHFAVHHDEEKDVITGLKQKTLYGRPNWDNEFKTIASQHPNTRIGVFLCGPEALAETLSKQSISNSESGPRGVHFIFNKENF
# [9] = target: NADPH oxidase 4 (Homo sapiens) (UniProt Q9NPH5); assay: NOX4-dependent H2O2 signal modulators, primary screen, NOX inhibitor project, cell-based, HEK293-NOX4, tetracycline-induced, Amplex Red fluorescence (AID 1160); settings: 45 min, higher = more signal, called active from +8 up or from −8 down
# Chain of NADPH oxidase 4 (Homo sapiens) (Q9NPH5 whole entry, looked up): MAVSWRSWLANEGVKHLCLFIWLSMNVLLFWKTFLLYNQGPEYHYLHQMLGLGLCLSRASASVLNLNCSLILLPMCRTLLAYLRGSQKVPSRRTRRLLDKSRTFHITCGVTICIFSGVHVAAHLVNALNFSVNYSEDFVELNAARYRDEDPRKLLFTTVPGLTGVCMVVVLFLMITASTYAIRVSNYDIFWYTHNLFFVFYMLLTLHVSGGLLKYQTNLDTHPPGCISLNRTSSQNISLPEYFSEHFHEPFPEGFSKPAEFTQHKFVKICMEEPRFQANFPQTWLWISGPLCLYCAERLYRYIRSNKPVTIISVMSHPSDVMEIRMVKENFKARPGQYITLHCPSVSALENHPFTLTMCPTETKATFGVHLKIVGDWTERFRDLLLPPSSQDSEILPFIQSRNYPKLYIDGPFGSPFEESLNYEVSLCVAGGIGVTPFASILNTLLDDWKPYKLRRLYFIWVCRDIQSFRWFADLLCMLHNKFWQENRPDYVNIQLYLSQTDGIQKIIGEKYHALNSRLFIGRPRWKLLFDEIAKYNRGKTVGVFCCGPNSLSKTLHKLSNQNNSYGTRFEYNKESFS
# [10] = target: NADPH oxidase 5 (Homo sapiens) (UniProt Q96PH1); assay: NOX5-dependent H2O2 signal modulators, primary screen, NOX inhibitor project, cell-based, HEK293-NOX5, Amplex Red fluorescence (AID 1161); settings: HEK293-NOX5, ionomycin, 45 min, higher = more signal
# Chain of NADPH oxidase 5 (Homo sapiens) (Q96PH1 whole entry, looked up): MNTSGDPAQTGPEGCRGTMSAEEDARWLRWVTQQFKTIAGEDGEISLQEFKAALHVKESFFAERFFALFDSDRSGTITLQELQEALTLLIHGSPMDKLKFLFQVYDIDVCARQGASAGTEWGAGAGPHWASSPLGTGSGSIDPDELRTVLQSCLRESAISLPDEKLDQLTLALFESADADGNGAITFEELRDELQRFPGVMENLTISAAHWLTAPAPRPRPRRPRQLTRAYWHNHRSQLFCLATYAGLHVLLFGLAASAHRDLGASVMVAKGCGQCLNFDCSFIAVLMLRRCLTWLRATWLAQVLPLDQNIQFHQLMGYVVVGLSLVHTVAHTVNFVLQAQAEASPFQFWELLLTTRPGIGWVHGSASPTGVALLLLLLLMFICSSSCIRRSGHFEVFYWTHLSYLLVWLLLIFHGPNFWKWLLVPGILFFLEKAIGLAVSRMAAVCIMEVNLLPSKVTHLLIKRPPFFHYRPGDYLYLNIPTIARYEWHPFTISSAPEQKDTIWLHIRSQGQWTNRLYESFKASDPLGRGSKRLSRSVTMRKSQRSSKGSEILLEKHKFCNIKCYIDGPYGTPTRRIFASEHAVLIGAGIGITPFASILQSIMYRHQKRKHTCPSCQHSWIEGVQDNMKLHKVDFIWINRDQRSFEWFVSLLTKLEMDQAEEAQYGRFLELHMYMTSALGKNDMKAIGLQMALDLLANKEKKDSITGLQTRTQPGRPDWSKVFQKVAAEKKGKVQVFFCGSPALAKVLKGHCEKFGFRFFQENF
# [11] = A549 cell viability effects, profiling panel, calcein-AM fluorescence, 48 h, basal (AID 1162); settings: higher = more signal; further: test concentration not given here
# [12] = adipocyte viability effects, profiling panel, cell-based, 3T3-L1 adipocytes, calcein-AM fluorescence, 48 h, basal (AID 1163); settings: 3T3-L1 adipocytes viability, higher = more signal; further: test concentration not given here
# [13] = HepG2 cell viability effects, profiling panel, calcein-AM fluorescence, 48 h, basal (AID 1164); settings: higher = more signal; further: test concentration not given here
# [14] = MM1S cell viability effects, profiling panel, calcein-AM fluorescence, 48 h, basal (AID 1165); settings: higher = more signal;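 further: viability of MM1S multiple myeloma cells under basal unstimulated conditions; test concentration not given here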
# [15] = basal RPMI8226 viability, no added stimulus, profiling panel, cell-based, calcein-AM fluorescence, 48 h, PK04 Diversity Set (AID 1166); settings: RPMI8226 myeloma viability, higher = more signal;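 further: cells grown under basal conditions without added stimulus; test concentration not given here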
# [16] = basal HepG2 mitochondrial membrane potential changes, profiling panel, cell-based, JC-1 fluorescence, 24 h, 100 nL compound (AID 1167); settings: higher = more signal; further: test concentration not given here
# [17] = basal 3T3-L1 adipocyte mitochondrial potential changes, profiling panel, cell-based, JC-1 fluorescence, 3T3-L1 adipocytes, 24 h, 100 nL compound (AID 1168); settings: JC-1 mitochondrial fluorescence, higher = more signal, called active from +8 up or from −8 down; further: test concentration not given here
# [18] = basal RPMI8226 mitochondrial membrane potential changes, profiling panel, cell-based, JC-1 fluorescence, 24 h, 100 nL compound (AID 1169); settings: RPMI8226 myeloma, JC-1 mitochondrial potential fluorescence, higher = more signal; further: test concentration not given here
# [19] = basal MM1S mitochondrial membrane potential changes, profiling panel, cell-based, JC-1 fluorescence, 24 h, 100 nL compound (AID 1170); settings: higher = more signal; further: test concentration not given here
# [20] = A549 lung cancer cell viability effects, profiling panel, resazurin fluorescence, 24 h, PK04 Diversity Set (AID 1171); settings: higher = more signal, called active from +8 up or from −8 down; further: test concentration not given here
SMILES,z-score [1],composite z-score [2],z-score [3],z-score [4],z-score [5],z-score [6],z-score [7],z-score [8],z-score [9],z-score [10],z-score [11],z-score [12],z-score [13],z-score [14],z-score [15],z-score [16],z-score [17],z-score [18],z-score [19],z-score [20]
NC(=O)N1C(=O)C2C(C1=O)C1C=C(CCCO)C2C(c2ccc(CN3CCCC3)cc2)N1Cc1cccc(OC(F)(F)F)c1 (stereo not given),-0.267 (inactive),-0.101,1.86 (inactive),0.63 (inactive),0.0703 (inactive),0.208 (inactive),-0.267,-1.4 (inactive),-0.76 (inactive),-1.04,0.0272,-0.0602,-0.215,-3.34,-0.614,0.221,-0.348 (inactive),0.708,-0.275,0.657 (inactive)
CC(C)CNC(=O)[C@@H]1c2ccccc2C(=O)N(Cc2ccccc2Cl)[C@H]1c1ccc(CO)cc1,0.244 (inactive),-0.133,2.54 (inactive),0.526 (inactive),0.531 (inactive),0.181 (inactive),0.279,-0.451 (inactive),0.16 (inactive),-1.75,-0.103,0.187,-0.228,-0.242,-0.183,1.01,-0.0284 (inactive),0.13,0.438,0.914 (inactive)
O=C1OCCC=C[C@H]2OC34C=CCN(c5ccc(Cl)cc5)C(=O)[C@H]3N(CCO)C(=O)[C@@H]4C12 (stereo not given in full),-0.232 (inactive),-0.0501,0.773 (inactive),0.183 (inactive),0.766 (inactive),0.355 (inactive),-0.509,1.69 (inactive),-0.0621 (inactive),1.48,-0.384,0.0844,0.0509,0.739,-0.165,-0.28,0.296 (inactive),0.0137,1.29,0.519 (inactive)
CCOC(=O)C1=CC[C@@H](c2ccccc2Cl)N(S(=O)(=O)c2ccc(C)cc2)[C@H]1c1cccc(OC)c1,-1.44 (inactive),0.0082,1.23 (inactive),1.16 (inactive),0.106 (inactive),0.362 (inactive),-0.401,0.78 (inactive),0.238 (inactive),0.113,-0.698,-1.56,-0.467,-0.744,0.688,0.405,-1.39 (inactive),0.702,-0.539,0.219 (inactive)
CCCCCCCCCCC(O)C1C=CC2C(=O)N(C)C(=O)C2N1N1CCCCC1 (stereo not given),-1.83 (inactive),0.532,9.71 (active),2.41 (inactive),2.12 (inactive),2.2 (inactive),-1.58,1.18 (inactive),-1.94 (inactive),2.16,-1.25,-1.6,-1.17,-3.29,-3.54,-0.235,-1 (inactive),-1,-0.517,-0.041 (inactive)
COCCCN1C(=O)[C@@]2(Cc3ccccc31)c1ccccc1C(=O)N(Cc1ccccc1OC)[C@H]2c1ccc(CO)cc1,0.168 (inactive),0.193,0.883 (inactive),0.216 (inactive),0.0049 (inactive),-0.185 (inactive),0.592,0.0278 (inactive),0.545 (inactive),1.41,-0.609,1.12,-0.95,-0.492,-0.452,-0.499,-0.722 (inactive),0.695,-0.0862,-0.458 (inactive)
CCOC(=O)C[C@H]1[C@H](OC(=O)c2cc3ccccc3oc2=O)[C@@H](NC(=O)C2CCCCC2)c2cc(OCCCO)ccc2N1C(=O)Cc1ccc(OC)cc1,-0.926 (inactive),0.266,2.92 (inactive),0.275 (inactive),0.722 (inactive),0.328 (inactive),0.0301,1.57 (inactive),1.01 (inactive),1.63,-0.266,0.535,0.391,0.254,0.0583,0.38,-0.229 (inactive),0.0411,0.185,-0.545 (inactive)
C=CCC(OC(C)=O)[C@@H]1[C@@H](N(Cc2ccc(-c3ccccc3)cc2)C(=O)c2cccc3ccccc23)c2cc(OCCCO)ccc2N1C(=O)c1ccc2ccccc2c1 (stereo not given in full),-0.887 (inactive),-0.0447,0.441 (inactive),-0.35 (inactive),-0.0836 (inactive),-0.0577 (inactive),-0.146,-0.634 (inactive),-0.572 (inactive),-4.29,0.197,-0.114,0.833,-0.679,-0.202,1.91,-1.3 (inactive),-0.53,0.0357,-0.725 (inactive)
CCCC[C@@H]1C[C@H]1[C@@H](NC(=O)c1ccc(C(F)(F)F)cc1)c1ccc(C(=O)OC)cc1,-0.499 (inactive),0.375,8.27 (active),0.851 (inactive),0.512 (inactive),0.422 (inactive),-0.0327,-0.628 (inactive),0.497 (inactive),1.03,-0.844,-0.55,-1.33,-1.97,-1.73,-0.84,0.282 (inactive),-0.167,-1.72,0.312 (inactive)
